# Measured values as given in ChEMBL document CHEMBL1201862, “PubChem BioAssay data set” (2004).
# These assays gave more results; the selection is not random.
# Target: Pyruvate kinase PKM (Homo sapiens) (UniProt P14618)
# Experiment: Confirmation Concentration-Response Assay for Activators of Human Muscle isoform 2 Pyruvate Kinase: for Probe SAR.
# Type: functional
# Sequence of Pyruvate kinase PKM (Homo sapiens) (P14618 2-531 limits assumed): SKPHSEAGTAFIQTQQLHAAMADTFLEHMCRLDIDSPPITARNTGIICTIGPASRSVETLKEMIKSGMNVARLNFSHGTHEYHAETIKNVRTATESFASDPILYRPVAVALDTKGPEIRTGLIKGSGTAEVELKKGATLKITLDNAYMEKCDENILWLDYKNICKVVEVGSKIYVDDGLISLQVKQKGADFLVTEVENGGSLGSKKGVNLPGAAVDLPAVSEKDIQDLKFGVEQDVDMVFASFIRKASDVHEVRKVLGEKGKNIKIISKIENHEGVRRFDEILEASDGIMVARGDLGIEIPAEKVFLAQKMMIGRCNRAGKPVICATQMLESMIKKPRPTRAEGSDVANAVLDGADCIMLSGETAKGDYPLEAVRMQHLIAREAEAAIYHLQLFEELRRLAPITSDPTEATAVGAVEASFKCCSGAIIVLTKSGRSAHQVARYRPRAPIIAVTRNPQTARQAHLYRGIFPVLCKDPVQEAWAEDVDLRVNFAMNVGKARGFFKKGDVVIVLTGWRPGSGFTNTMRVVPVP
compound,measurement,value
C[N+](C)(C)c1cccc(S(=O)(=O)N2CCCN(S(=O)(=O)c3ccc4c(c3)OCCO4)CC2)c1,Potency,16.3 µM (active)
